In the supplement of paper PMC10849652 one finds log2 fold change data, which are given here for 23 targets.

Targets with a hit are over-represented here; the source holds about 7,900 in all. About 0.6% of all pairs of compound and target were hits. Unmarked numbers belong to inactive results.

Chain of UniProt P84103 (P84103 whole entry, looked up): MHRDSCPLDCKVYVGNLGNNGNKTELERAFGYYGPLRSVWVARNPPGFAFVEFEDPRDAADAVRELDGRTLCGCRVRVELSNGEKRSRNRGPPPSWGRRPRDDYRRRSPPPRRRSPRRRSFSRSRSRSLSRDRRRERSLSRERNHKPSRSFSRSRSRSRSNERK
Chain of UniProt Q9Y5X3 (Q9Y5X3 whole entry, looked up): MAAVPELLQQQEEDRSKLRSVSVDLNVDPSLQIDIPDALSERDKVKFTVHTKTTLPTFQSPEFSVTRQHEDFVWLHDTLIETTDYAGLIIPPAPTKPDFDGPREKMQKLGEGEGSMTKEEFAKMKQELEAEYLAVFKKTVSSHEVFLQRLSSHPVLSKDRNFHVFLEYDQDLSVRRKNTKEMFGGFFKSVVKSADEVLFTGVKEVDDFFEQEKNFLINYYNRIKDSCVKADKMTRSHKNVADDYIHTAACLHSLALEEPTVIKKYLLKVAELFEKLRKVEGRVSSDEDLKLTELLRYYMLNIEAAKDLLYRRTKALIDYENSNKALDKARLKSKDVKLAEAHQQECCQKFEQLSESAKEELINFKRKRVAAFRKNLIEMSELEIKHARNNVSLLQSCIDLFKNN
Chain of UniProt Q8WU79 (Q8WU79 whole entry, looked up): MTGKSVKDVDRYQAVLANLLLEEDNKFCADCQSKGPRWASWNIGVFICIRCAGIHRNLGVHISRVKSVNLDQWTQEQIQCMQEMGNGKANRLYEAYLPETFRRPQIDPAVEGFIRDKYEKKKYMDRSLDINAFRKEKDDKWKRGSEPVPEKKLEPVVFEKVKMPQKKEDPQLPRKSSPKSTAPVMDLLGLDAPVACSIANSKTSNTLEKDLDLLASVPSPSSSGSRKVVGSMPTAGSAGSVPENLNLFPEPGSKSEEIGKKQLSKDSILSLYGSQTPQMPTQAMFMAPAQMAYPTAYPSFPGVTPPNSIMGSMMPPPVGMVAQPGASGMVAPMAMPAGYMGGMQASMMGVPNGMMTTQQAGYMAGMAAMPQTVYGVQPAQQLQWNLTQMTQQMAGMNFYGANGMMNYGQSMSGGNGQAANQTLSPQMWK
Chain of UniProt P42229 (P42229 whole entry, looked up): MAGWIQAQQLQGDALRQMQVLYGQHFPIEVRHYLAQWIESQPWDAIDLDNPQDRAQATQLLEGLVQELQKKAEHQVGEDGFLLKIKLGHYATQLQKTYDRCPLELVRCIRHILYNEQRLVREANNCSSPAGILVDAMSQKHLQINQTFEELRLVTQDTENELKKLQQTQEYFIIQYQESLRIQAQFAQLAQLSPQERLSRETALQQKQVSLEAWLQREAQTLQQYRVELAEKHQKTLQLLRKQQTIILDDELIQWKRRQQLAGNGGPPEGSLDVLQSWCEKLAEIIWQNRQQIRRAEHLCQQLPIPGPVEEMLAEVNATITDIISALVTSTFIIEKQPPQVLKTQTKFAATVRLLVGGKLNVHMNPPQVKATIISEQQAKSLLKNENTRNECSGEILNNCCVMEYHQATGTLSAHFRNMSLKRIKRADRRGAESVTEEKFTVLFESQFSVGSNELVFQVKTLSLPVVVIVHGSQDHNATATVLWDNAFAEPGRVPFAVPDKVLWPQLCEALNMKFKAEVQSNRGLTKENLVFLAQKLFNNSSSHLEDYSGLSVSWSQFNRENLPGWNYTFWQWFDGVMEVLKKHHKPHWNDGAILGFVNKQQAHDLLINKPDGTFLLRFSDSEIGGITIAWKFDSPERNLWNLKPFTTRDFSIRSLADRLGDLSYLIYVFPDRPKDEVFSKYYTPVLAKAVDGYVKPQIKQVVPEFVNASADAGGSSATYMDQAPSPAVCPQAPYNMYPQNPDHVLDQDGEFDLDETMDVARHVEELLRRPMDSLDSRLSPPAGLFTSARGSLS
Chain of UniProt Q13395 (Q13395 whole entry, looked up): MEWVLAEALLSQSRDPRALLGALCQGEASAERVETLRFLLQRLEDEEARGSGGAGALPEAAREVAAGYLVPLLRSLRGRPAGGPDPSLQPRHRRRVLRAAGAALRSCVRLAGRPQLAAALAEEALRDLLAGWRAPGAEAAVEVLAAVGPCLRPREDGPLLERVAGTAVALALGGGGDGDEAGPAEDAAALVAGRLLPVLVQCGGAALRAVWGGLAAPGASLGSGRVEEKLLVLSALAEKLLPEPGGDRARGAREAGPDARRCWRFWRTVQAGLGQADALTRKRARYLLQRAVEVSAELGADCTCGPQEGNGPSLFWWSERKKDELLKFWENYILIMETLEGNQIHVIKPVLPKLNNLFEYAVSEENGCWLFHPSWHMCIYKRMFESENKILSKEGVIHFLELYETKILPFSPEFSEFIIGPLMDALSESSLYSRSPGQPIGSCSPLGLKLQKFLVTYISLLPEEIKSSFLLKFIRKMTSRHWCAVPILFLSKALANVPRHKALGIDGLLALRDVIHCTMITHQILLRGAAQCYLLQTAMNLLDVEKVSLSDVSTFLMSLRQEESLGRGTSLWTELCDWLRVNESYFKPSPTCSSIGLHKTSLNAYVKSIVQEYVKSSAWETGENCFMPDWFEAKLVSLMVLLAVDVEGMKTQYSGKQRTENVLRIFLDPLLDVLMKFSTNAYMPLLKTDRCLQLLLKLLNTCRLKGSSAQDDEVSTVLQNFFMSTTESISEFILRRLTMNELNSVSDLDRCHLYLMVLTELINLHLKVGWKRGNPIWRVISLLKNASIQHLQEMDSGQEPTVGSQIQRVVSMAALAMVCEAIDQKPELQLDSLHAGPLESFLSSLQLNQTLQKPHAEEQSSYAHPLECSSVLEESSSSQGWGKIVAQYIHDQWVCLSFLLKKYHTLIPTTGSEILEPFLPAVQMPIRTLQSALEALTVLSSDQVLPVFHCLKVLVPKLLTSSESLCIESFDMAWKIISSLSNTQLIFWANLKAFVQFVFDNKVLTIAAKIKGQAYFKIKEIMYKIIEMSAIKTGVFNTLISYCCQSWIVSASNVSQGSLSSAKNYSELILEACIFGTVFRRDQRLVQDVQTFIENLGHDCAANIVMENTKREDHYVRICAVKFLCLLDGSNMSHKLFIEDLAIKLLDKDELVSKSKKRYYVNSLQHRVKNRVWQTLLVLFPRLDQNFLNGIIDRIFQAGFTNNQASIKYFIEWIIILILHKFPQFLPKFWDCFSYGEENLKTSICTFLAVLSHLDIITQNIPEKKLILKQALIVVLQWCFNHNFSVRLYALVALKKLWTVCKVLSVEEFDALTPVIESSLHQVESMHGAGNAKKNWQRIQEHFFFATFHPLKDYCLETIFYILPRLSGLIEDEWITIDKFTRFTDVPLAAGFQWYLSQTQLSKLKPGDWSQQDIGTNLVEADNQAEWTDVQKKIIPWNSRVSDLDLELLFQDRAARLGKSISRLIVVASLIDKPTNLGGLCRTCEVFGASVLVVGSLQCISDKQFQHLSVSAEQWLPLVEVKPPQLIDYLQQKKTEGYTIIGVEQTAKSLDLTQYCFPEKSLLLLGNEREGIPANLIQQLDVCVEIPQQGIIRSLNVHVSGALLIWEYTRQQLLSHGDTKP
Chain of UniProt P62072 (P62072 whole entry, looked up): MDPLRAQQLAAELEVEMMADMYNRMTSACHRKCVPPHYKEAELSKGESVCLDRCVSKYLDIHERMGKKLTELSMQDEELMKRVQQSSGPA
Chain of UniProt O43615 (O43615 whole entry, looked up): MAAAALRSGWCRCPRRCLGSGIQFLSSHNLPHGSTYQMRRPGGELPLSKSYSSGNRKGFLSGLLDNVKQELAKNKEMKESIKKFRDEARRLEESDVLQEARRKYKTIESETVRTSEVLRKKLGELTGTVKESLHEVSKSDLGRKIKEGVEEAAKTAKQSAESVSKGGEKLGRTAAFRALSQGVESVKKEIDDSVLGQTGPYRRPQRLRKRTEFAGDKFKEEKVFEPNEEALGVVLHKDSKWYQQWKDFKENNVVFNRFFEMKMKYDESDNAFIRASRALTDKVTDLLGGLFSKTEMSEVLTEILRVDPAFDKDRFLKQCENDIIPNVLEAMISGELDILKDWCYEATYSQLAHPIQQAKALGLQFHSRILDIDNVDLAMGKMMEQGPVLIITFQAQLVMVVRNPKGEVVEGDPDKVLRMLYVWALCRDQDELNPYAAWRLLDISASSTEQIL
Chain of UniProt Q9BSF4 (Q9BSF4 whole entry, looked up): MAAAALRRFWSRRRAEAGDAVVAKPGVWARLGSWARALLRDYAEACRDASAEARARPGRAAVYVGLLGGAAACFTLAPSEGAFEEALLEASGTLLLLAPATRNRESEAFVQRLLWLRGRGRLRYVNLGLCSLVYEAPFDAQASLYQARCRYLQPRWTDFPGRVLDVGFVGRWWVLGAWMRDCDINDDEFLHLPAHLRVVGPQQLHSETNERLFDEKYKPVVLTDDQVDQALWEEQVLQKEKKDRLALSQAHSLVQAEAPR
Chain of UniProt Q969G3 (Q969G3 whole entry, looked up): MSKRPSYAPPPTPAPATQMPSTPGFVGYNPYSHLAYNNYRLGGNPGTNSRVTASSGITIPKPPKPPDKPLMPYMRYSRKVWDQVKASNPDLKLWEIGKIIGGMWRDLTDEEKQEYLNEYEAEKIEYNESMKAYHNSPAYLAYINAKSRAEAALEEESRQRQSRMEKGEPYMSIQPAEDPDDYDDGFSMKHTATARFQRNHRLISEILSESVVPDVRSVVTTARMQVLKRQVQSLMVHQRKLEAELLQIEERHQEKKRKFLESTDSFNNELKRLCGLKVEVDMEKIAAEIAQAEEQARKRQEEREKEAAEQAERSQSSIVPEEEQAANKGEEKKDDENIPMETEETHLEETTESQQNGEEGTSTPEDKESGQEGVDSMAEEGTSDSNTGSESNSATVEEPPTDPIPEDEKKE
Chain of UniProt P30626 (P30626 whole entry, looked up): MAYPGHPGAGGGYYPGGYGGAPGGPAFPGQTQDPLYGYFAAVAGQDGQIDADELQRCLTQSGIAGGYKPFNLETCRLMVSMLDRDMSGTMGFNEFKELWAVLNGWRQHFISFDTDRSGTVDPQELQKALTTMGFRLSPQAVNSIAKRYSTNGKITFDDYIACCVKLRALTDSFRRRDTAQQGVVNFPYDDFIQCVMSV

Compound in the assay: Cc1ccc(NC(=O)c2ccc(CN3CC[C@H](N(C)C)C3)c(C(F)(F)F)c2)cc1Nc1nccc(-c2cncnc2)n1 [bafetinib]
The experiment in a line: log2 fold change, soluble protein after heating vs DMSO (PISA); higher = thermal stabilisation; K562 cells, 10 uM, 30 min; active = over 0.2 and 3.5 SD of the protein, either way, in both replicates (recomputed). The method, boiled down:
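K562 cells at 2×10^6 cells/mL were treated with 10 μM compound for 30 min. Aliquots were heated for 3 min across 48°C-58°C, pooled, and extracted in PBS with 0.5% NP-40 at 4°C; soluble protein was the supernatant after 21,000xg for 90 min. Soluble protein was quantified by TMTpro 16plex LC-MS/MS with channel sums equalised, and reported as log2 fold change in thermal stability against DMSO controls, with values from duplicates.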
For STAT5B (UniProt P51692), the log2 fold change was -0.056. For the target STAT3 (UniProt P40763), the log2 fold change was -0.015. Next, STAM2 (UniProt O75886): -0.067; TIAL1 isoform 2 (UniProt Q01085): -0.072. Next, SLC38A9 (UniProt Q8NBW4): -0.022; STAT5A (UniProt P42229): 0.034. For SNX5 (UniProt Q9Y5X3), the log2 fold change is -0.154. Next, SMARCE1 (UniProt Q969G3): -0.181. Next, SRSF3 (UniProt P84103): 0.126; SMC5 (UniProt Q8IY18): 0.02; SNX1 (UniProt Q13596): -0.149. For the target TARBP1 (UniProt Q13395), the log2 fold change is -0.022. Next, STX17 (UniProt P56962): -0.049; SMARCAD1 isoform 2 (UniProt Q9H4L7): 0.067. Next, TIMM10 (UniProt P62072): -0.081; SPCS2 (UniProt Q15005): -0.057.

For the target SMAP2 (UniProt Q8WU79), the log2 fold change is 0.01. As to TK1 (UniProt P04183), the log2 fold change is -0.04. As to TIMM44 (UniProt O43615), the log2 fold change was -0.355 (active). As for TIMM29 (UniProt Q9BSF4), the figure is -0.051; as for SRI (UniProt P30626), -0.001; as for SORT1 (UniProt Q99523), -0.494 (active).

On to SLC7A6 (UniProt Q92536), for which the log2 fold change is 0.042.
